The whole screen tested about 1,300 compounds, of which about 1,000 (77%) were called active. About 7% were inconclusive and are not listed. The call rests on the fitted dose curve; in most records, active means well fitted inhibition curve with a large enough effect; inconclusive means small, poorly fitted or top-dose-only effect; inactive means no such curve, though single readings can be large or run the other way. So high a share suggests a set chosen from earlier hits. The list shows a part of the results.
Assay: qHTS of small molecules that selectively kill Giardia lamblia: Hit Validation.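 Further: viability measured as ATP content by luminescence so killing lowers signal; nearly all actives have a fitted effect of over 65% in size.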
Conditions: Giardia lamblia trophozoite viability, dose-response; series mostly up to 38.3 µM
Text: Giardia lamblia is a human pathogen afflicting impoverished nations, and the most common cause of outbreaks of diarrhea in the United States. Giardia has been classified by the CDC as a category B bioterrorism organism. The favored anti giardiasis drugs in the US are metronidazole or tinidazole, compounds that have undesirable side effects. Moreover, increasing resistance to drug regimes and recurrence are a concern. It is thus clear that alternative drug treatments are needed.
In a collaboration between the University of Maryland, College Park and the NIH Chemical Genomics Center, a bioluminescence Giardia viability assay based on the trophozoites' ATP content was developed. This assay is suitable for high throughput screening, and miniaturized the assay for compound screening in 1536-well plates. The goal of the project is to screen the Molecular Libraries Small Molecule Repository (MLSMR) for compounds that selectively kill Giardia trophozoites.
NIH Chemical Genomics Center [NCGC]
NIH Molecular Libraries Probe Centers Network [MLPCN]
Assay Submitter (PI): Osnat Herzberg, University of Maryland, College Park, MD.
1. Dispense 2 ul/well media
2. Dispense 23 nl/well compounds
3. Dispense 4 ul/well Giardia trophozoites at a concentration of 100 cells/well
4. Incubate 48 hrs at 37 deg C anaerobically
5. Dispense 4 ul/well ATPLite 1-Step Luminescence assay kit
6. Incubate 15-30 min at room temperature
7. Read luminescence signal on ViewLux plate reader
With `COc1ccc(NC(=O)c2ccc([N+](=O)[O-])o2)cc1` the Potency was 1.03 µM (active).
For `CCCCOc1ccc(C(=O)NCC(=O)NCCCn2nc(C)cc2C)cc1`, the Potency was “inactive”.
In the case of `O=S1(=O)[C@H]2C[C@@H]3C=C[C@@]2(CN1Cc1cccc(F)c1)O3`, the Potency is reported as “inactive”.
For `CN(C)S(=O)(=O)c1cccc(C(=O)NCCNC(=O)c2cccc(S(=O)(=O)N(C)C)c2)c1`, the Potency was “inactive”.
For `COc1ccc(OC)c(CCNC(=O)CSc2ccsc2[N+](=O)[O-])c1`, the Potency was 0.729 µM (active).
For `O=c1c([N+](=O)[O-])cc(C(F)(F)F)cn1Cc1cccc(Cl)c1`, the Potency was 2.31 µM (active).
In the case of `Cn1c(/C(C#N)=C(\O)c2ccc([N+](=O)[O-])s2)nc2ccccc21`, the Potency is reported as 1.16 µM (active).
In the case of `CCS(=O)(=O)CCn1c([N+](=O)[O-])cnc1C`, the Potency is reported as 0.918 µM (active).
For `CCC1=C(OC(=O)N(CC)CC)N2C(=O)OC(=NCC(=O)OC)[C@]2(C)[C@H]2C1=CC[C@H]1C(=O)N(CC)C(=O)[C@H]12`, the Potency was “inactive”.
With `O=C(NC1CCS(=O)(=O)C1)c1ccc(N2CCCCC2)c([N+](=O)[O-])c1` (centres undefined) the Potency was 2.31 µM (active).
In the case of `CCCCC(=O)Nc1ncc([N+](=O)[O-])s1`, the Potency is reported as 0.23 µM (active).
With `C#CCOCCOCCOCCNc1nc(N2CCN(C(=O)[C@H](CCC(=O)O)n3cc([C@@H](N)CC(N)=O)nn3)CC2)nc(N2CCN(C(=O)[C@H](CCC(=O)O)n3cc([C@@H](N)CC(N)=O)nn3)CC2)n1` the Potency was “inactive”.
For `NC(=O)c1oc2ccccc2c1NC(=O)c1ccc([N+](=O)[O-])o1`, the Potency was 0.65 µM (active).
In the case of `Cc1c(NC(=O)c2cc(-c3ccc(Cl)c(Cl)c3)on2)c(=O)n(-c2ccccc2)n1C`, the Potency is reported as “inactive”.
For `CCOC(=O)c1c(C)[nH]c2c1-c1ccccc1C(=O)C2=O`, the Potency was 4.1 µM (active).
With `Cc1cc(C(=O)CCC(=O)NC(C)c2ccc(S(N)(=O)=O)cc2)c(C)s1` (centres undefined) the Potency was “inactive”.
In the case of `CCCCC12CN3CC(C)(CN(C1)C3c1ccc([N+](=O)[O-])o1)C2=O` (centres undefined), the Potency is reported as 2.05 µM (active).
In the case of `Cc1ccc(NC(=O)c2ccc([N+](=O)[O-])o2)cc1S(=O)(=O)N1CCOCC1`, the Potency is reported as 0.729 µM (active).
In the case of `Cc1ccc(S(=O)(=O)N2[C@@H](c3ccc(F)cc3)C(C(=O)O)=CC[C@H]2c2ccc3c(c2)OCO3)cc1`, the Potency is reported as “inactive”.
With `O=C(NCc1ccco1)NC(=O)c1csc([N+](=O)[O-])c1` the Potency was 1.63 µM (active).
In the case of `CC(NC(=O)COc1cccnc1[N+](=O)[O-])c1ccc(Cl)cc1` (centres undefined), the Potency is reported as 5.16 µM (active).
With `COc1cc(/C=C/c2ccc3cccc(OC)c3n2)c(OC(C)=O)c([N+](=O)[O-])c1` the Potency was 1.83 µM (active).
In the case of `N#Cc1sc(NCc2cccc(Cl)c2)nc1Cl`, the Potency is reported as 23.1 µM (active).
In the case of `COc1ccc(C(=S)NC2CCCCC2)cc1`, the Potency is reported as 1.03 µM (active).

Reference: PubChem BioAssay AID588397 (National Center for Advancing Translational Sciences (NCATS), 2011)
Potency means the concentration at half of the fitted maximal effect.
